Laboratory results: PubChem BioAssay (Tox21)
Inconclusive results are not listed. A call without a number means that no potency is given here. The source made the active and inactive calls. Unless noted, the call rests on the fitted dose curve; in most records, active means well fitted curve in the direction sought with a large enough effect in the repeat runs; inconclusive means weak or mixed curves; inactive means no such curve, though single readings can be large; an effect the other way counts as inactive or inconclusive.

Columns and labels:
[1] = target: Estrogen receptor beta (Homo sapiens) (UniProt Q92731); experiment: qHTS assay to identify small molecule antagonists of the estrogen receptor beta (ER-beta) signaling pathway (AID 1259378; active means well fitted inhibition curve with a large enough effect in the signal ratio in the repeat runs, not every such curve was filed as active; the % refers to the signal ratio); settings: ER-beta-UAS-bla HEK293T, beta-lactamase FRET ratio, 16 h; series mostly up to 92.4 µM
Method in brief: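 Antagonist mode: compounds added to beta-lactamase reporter HEK293T ER-beta-UAS cells stimulated with E2 (1nM final), 16 hr at 37C. LiveBLAzer B/G FRET substrate, 2 hours room temperature, fluorescence read-out.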

[2] = qHTS assay to identify small molecule agonists of the androgen receptor (AR) signaling pathway in the presence of an antagonist - cell viability counter screen (AID 1259379); settings: MDA-kb2 viability, CellTiter-Fluor, 16 h; series mostly up to 92.4 µM;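 further: MDA-kb2 human breast cancer cells carrying an MMTV luciferase reporter; nearly all actives have a fitted effect of over 25% in size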
Method in brief: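 Viability counter screen: CellTiter-Fluor fluorescence, measured in the same wells as the luciferase read-out. MDA-kb2 cells, 3,000/well, with nilutamide at 3.0uM final and compounds at 15 concentrations, 16 hr at 37C, 0% CO2.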

[3] = qHTS assay to identify small molecule agonists of the estrogen receptor beta (ER-beta) signaling pathway - cell viability counter screen (AID 1259380); settings: ER-beta-bla HEK293T viability, CellTiter-Glo luminescence, 16 h; series mostly up to 92.4 µM; further: nearly all actives have a fitted effect of over 30% in size
Method in brief: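 Luminescence read-out (CellTiter-Glo, 30 min, room temp) taken in the same wells as the beta-lactamase reporter assay; ER-beta-UAS-bla HEK293T cells exposed to DMSO-dissolved compounds for 16 hr at 37C in 2% charcoal-stripped FBS medium.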

[4] = qHTS assay to identify small molecule antagonists of the estrogen receptor beta (ER-beta) signaling pathway - cell viability counter screen (AID 1259382); settings: ER-beta-UAS-bla HEK293T viability, CellTiter-Glo luminescence, 16 h; series mostly up to 92.4 µM; further: nearly all actives have a fitted effect of over 55% in size
Method in brief: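 Luminescent ATP read-out (CellTiter-Glo, 30 min, RT) taken in the same wells as the bla reporter assay. HEK293T ER-beta-UAS-bla cells in 2% charcoal-stripped FBS were exposed to compounds with 1nM E2 for 16 hr at 37C.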

[5] = target: Estrogen receptor (Homo sapiens) (UniProt P03372); experiment: qHTS assay to identify small molecule agonists of the estrogen receptor alpha (ER-alpha) signaling pathway in the presence of an antagonist (AID 1259383; calls by dose curve; further: top concentration of the series differs between compounds; nearly all actives have a fitted effect of over 15% in size); settings: VM7Luc4E2 cells, ERE-luciferase, +ICI-182,780, 22 h; series mostly up to 92.4 µM
Method in brief: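 Luciferase luminescence (ONE-Glo, 30min at room temperature) measured in VM7Luc4E2 cells after 22hr compound exposure at 15 concentrations, with 10.0nM ICI-182,780 final present; cells express endogenous ER-alpha and carry four EREs upstream of luciferase.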

[6] = qHTS assay to identify small molecule agonists or antagonists of the thyroid stimulating hormone receptor (TSHR) signaling pathway - wild type cell line counter screen (AID 1259384; calls by dose curve); settings: HEK293 wild type, cAMP HTRF counter-screen, stronger effect = higher value; series mostly up to 92.4 µM
Method in brief: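 Counter screen in untransfected Hek293: compounds (15-point titration, triplicate) plus phosphodiesterase inhibitor Ro20-1724 added after 18 h plating; 30 min RT. Intracellular cAMP via competitive d2/cryptate immunoassay, 1 h incubation.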

[7] = target: Thyrotropin receptor (Homo sapiens) (UniProt P16473); experiment: qHTS assay to identify small molecule antagonists of the thyroid stimulating hormone receptor (TSHR) signaling pathway (AID 1259385; calls by dose curve; further: nearly all actives have a fitted effect of over 20% in size); settings: TSHR-HEK293 cAMP HTRF, TSH-stimulated antagonist mode; series mostly up to 92.4 µM
Method in brief: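 Antagonist mode: compound-treated TSHR-expressing HEK293 cells were stimulated with 1.5 ng/mL TSH (final) in presence of Ro20-1724 for 30 min at RT. HTRF cAMP detection after 1 h; each compound tested at 15 concentrations, triplicate.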

[8] = qHTS assay to identify small molecule agonists of the estrogen receptor alpha (ER-alpha) signaling pathway in the presence of an antagonist - cell viability counter screen (AID 1259386); settings: VM7Luc4E2 viability, CellTiter-Fluor fluorescence, 22 h; series mostly up to 92.4 µM;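 further: cells exposed to compounds for 22 h at 37 °C before the viability read; nearly all actives have a fitted effect of over 30% in size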
Method in brief: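 Read-out: CellTiter-Fluor fluorescence after 1hr reagent incubation, measured in the same wells as the luciferase readout. VM7Luc4E2 cells were exposed to 15 compound concentrations with 10.0nM ICI-182,780 for 22hr at 37C.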

[9] = target: Estrogen receptor beta (Homo sapiens) (UniProt Q92731); experiment: qHTS assay to identify small molecule agonists of the estrogen receptor beta (ER-beta) signaling pathway (AID 1259377; active means well fitted activation curve with a large enough effect in the signal ratio in the repeat runs, not every such curve was filed as active; the % refers to the signal ratio; further: potency means the concentration at half of the fitted maximal effect); settings: ER-beta-UAS-bla HEK293T, beta-lactamase FRET ratio, 16 h; series mostly up to 92.4 µM
Method in brief: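 ER-beta-UAS-bla HEK293T (GripTite) cells carrying a UAS-driven beta-lactamase reporter, in medium with 2% charcoal-stripped FBS, were exposed to compounds for 16 hr at 37C; LiveBLAzer B/G FRET substrate was then added and fluorescence read after 2 hours at room temperature.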

[10] = target: Androgen receptor (Homo sapiens) (UniProt P10275); experiment: qHTS assay to identify small molecule agonists of the androgen receptor (AR) signaling pathway in the presence of an antagonist (AID 1259381; calls by dose curve; further: nearly all actives have a fitted effect of over 15% in size; further: potency means the concentration at half of the fitted maximal effect); settings: MDA-kb2 MMTV-luciferase, AR agonist + nilutamide, 16 h; series mostly up to 92.4 µM
Method in brief: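 Luciferase read-out (ONE-Glo, 30min room temperature) in MDA-kb2 MMTV-reporter cells; agonist mode run in presence of AR antagonist nilutamide, 3.0uM final. Compounds tested as 15-point series, 16hr exposure at 37C, 0% CO2.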

Estrogen receptor (Homo sapiens), sequence (P03372 whole entry, looked up): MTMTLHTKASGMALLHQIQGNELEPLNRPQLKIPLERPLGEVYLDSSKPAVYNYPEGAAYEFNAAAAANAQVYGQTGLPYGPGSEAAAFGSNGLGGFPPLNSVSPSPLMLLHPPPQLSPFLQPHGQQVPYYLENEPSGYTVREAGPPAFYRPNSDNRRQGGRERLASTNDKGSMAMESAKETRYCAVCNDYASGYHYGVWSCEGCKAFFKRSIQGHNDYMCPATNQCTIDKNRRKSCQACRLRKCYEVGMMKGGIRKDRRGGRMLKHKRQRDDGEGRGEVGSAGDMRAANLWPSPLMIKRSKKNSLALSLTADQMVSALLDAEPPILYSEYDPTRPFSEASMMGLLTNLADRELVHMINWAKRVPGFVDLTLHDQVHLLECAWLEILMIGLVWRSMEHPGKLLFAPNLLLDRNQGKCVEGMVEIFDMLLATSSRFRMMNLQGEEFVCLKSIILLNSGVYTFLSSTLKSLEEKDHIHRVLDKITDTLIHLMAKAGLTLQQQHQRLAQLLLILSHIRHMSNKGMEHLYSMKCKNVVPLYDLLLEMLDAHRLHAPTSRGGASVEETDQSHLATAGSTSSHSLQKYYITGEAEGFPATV
Estrogen receptor beta (Homo sapiens), sequence (Q92731 whole entry, looked up): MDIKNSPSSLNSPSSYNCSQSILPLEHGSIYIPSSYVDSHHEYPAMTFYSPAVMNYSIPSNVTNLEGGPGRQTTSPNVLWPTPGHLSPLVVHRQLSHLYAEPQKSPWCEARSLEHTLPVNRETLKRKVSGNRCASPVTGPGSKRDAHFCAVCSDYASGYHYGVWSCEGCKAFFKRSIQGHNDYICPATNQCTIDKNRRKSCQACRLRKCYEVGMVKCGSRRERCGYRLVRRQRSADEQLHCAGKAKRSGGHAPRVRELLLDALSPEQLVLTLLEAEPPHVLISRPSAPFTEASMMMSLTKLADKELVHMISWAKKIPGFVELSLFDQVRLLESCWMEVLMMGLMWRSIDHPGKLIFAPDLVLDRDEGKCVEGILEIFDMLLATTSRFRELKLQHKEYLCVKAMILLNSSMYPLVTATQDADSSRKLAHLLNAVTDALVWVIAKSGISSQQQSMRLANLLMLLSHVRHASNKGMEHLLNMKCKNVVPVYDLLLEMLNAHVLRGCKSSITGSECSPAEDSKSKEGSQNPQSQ
Thyrotropin receptor (Homo sapiens), sequence (P16473 whole entry, looked up): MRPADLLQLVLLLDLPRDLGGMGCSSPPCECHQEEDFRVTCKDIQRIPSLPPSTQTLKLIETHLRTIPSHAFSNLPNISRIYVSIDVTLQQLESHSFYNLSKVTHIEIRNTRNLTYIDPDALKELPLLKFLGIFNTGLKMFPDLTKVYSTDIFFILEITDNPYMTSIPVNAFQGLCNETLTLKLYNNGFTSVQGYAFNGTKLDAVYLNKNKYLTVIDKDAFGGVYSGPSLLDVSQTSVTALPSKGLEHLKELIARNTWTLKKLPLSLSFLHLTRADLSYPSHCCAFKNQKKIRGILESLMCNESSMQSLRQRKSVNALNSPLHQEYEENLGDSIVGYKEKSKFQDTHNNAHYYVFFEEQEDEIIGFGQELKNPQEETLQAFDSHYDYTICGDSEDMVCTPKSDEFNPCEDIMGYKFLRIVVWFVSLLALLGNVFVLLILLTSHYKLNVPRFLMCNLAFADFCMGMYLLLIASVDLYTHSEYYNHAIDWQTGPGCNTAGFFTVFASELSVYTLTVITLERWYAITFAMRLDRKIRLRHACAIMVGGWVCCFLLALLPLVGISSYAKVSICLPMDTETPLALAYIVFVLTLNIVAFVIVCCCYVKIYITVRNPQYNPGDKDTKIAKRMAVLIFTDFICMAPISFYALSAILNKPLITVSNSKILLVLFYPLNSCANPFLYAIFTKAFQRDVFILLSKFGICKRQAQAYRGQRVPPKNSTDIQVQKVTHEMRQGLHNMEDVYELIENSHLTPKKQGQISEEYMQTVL
Androgen receptor (Homo sapiens), sequence (P10275 whole entry, looked up): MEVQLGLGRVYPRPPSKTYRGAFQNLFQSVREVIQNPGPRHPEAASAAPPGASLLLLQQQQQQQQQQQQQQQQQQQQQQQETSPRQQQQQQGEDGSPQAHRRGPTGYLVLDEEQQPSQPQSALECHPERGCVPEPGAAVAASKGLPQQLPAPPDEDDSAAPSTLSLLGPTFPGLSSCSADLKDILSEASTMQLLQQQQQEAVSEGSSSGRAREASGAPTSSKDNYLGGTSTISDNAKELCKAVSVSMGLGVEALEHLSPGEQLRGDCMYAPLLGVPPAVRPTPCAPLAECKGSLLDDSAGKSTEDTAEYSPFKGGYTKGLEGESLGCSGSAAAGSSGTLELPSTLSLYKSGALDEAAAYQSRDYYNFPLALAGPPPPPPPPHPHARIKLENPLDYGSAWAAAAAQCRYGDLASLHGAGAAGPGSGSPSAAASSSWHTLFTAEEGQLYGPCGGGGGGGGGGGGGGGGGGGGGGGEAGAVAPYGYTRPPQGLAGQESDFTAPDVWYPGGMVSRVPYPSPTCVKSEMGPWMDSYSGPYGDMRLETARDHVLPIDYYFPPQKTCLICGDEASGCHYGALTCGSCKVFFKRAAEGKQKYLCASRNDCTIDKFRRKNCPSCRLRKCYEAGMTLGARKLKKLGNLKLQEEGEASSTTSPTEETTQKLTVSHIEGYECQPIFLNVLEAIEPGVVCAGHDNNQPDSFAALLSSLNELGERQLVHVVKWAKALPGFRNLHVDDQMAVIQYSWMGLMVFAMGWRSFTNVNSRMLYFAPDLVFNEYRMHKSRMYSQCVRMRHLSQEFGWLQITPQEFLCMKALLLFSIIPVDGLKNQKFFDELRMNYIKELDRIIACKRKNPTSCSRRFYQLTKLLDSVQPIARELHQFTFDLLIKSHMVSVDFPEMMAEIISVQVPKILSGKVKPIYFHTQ

Structure (SMILES)	Potency [1]	Potency [2]	Potency [3]	Potency [4]	Potency [5]	outcome [6]	Potency [7]	Potency [8]	Potency [9]	Potency [10]
CCOC(=O)CC(O)(CC(=O)OCC)C(=O)OCC	inactive	inactive	inactive	inactive	inactive	inactive	inactive	inactive	–	–
Nc1ncnc2c1ncn2[C@@H]1O[C@H](CO)[C@@H](O)[C@H]1O	–	inactive	inactive	inactive	inactive	inactive	inactive	inactive	inactive	–
CCC(CC)C(=O)O	inactive	inactive	inactive	inactive	inactive	–	–	inactive	–	–
NC(=O)c1ccccc1	inactive	inactive	inactive	inactive	–	inactive	inactive	inactive	–	inactive
CCCCCO	inactive	inactive	inactive	inactive	inactive	inactive	inactive	inactive	–	–
Oc1ccc(Oc2ccccc2)cc1	–	inactive	inactive	inactive	–	inactive	inactive	inactive	11.6 µM (active)	–
COc1ccc(CN(CCN(C)C)c2ncccn2)cc1	inactive	inactive	inactive	–	–	inactive	inactive	inactive	–	–
CCC(=O)O[C@]1(C(=O)COC)[C@@H](C)C[C@H]2[C@@H]3CCC4=CC(=O)C=C[C@]4(C)C3(F)[C@@H](O)C[C@@]21C (some centres undefined)	–	inactive	inactive	inactive	–	inactive	–	inactive	–	0.006 µM (active)
CC(CCl)OC(C)CCl (centres undefined)	inactive	inactive	inactive	–	inactive	inactive	inactive	inactive	–	–
